We go through 15 molecules from PubChem BioAssay (NCATS).

SMILES strings stand for the structures. Records with an inconclusive call do not appear. The source made the active and inactive calls. Calls follow the shape of the dose curve; as a rule, active = well fitted curve in the direction sought with a large enough effect; inconclusive = small, poorly fitted or top-dose-only effect, or another doubt; inactive = no such curve, though single readings can be large; an effect the other way counts as inactive or inconclusive.

Experiment [1] can be described thus: qHTS of pediatric cancer cell lines to identify multiple opportunities for drug repurposing: Primary screen for SJ-GBM2 cells (AID 1347091). Also: potency is read from the fitted curve at half-maximal effect. In a few lines:
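Eight- or eleven-point concentration series, 48 h treatment at 37 degrees C in growth media; readout CellTiter-Glo luminescence. Potency and efficacy were taken from the concentration-response curves.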
(In general: qHTS replaces the single test concentration by a dilution series.)

The nature of experiment [2]: qHTS of pediatric cancer cell lines to identify multiple opportunities for drug repurposing: Primary screen for SK-N-MC cells (AID 1347093). Also: potency is read from the fitted curve at half-maximal effect. The gist of the method:
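Metabolically active cells were quantified by ATP-dependent luminescence (CellTiter-Glo, 15 min at room temperature) following 48 h treatment. Cells had been plated at 500-1,000 per well and settled for 5 h beforehand.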

The nature of experiment [3]: qHTS of pediatric cancer cell lines to identify multiple opportunities for drug repurposing: Primary screen for NB-EBc1 cells (AID 1347095). Also: potency is read from the fitted curve at half-maximal effect. The gist of the method: (§1)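 Quantitative HTS format: each compound titrated (MIPE 11 points from 0.78 nM, NPC 8 points from 0.59 nM) onto cells plated 5 hours earlier. After 48 h at 37 degrees C, CellTiter-Glo luminescence was recorded.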

A short description of experiment [4]: qHTS of pediatric cancer cell lines to identify multiple opportunities for drug repurposing: Primary screen for U-2 OS cells (AID 1347096). Also: nearly all actives have a fitted effect of over 50% in size. Also: potency is read from the fitted curve at half-maximal effect. The gist of the method:
(§2)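 Cells (500-1,000/well) in growth media were settled 5 h at 37 degrees C, then given compounds for 48 h. Viability was read as CellTiter-Glo luminescence. Primary runs used MIPE at 11 points (0.78 nM-46 µM) and NPC at 8 points (0.59 nM-46 µM); follow-ups used 11 points.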

Experiment [5] can be described thus: qHTS of pediatric cancer cell lines to identify multiple opportunities for drug repurposing: Primary screen for Saos-2 cells (AID 1347097). Also: nearly all actives have a fitted effect of over 40% in size. Also: potency is read from the fitted curve at half-maximal effect. The gist of the method: as §1
The nature of experiment [6]: qHTS of pediatric cancer cell lines to identify multiple opportunities for drug repurposing: Primary screen for SK-N-SH cells (AID 1347098). Also: nearly all actives have a fitted effect of over 65% in size. Also: potency is read from the fitted curve at half-maximal effect. The gist of the method:
(§3)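 Cells (500-1,000/well) rested 5 h, then received compounds for 48 h; metabolically active cells were measured by CellTiter-Glo luminescence. Final concentrations spanned up to 46 µM (MIPE, 11-point) or 0.59 nM-46 µM (NPC, 8-point) in primary screens, 11-point in follow-ups.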

Experiment [7] can be described thus: qHTS of pediatric cancer cell lines to identify multiple opportunities for drug repurposing: Primary screen for NB1643 cells (AID 1347099). Also: nearly all actives have a fitted effect of over 50% in size. Also: potency is read from the fitted curve at half-maximal effect. In a few lines: as §1
Experiment [8] can be described thus: qHTS of pediatric cancer cell lines to identify multiple opportunities for drug repurposing: Primary screen for LAN-5 cells (AID 1347100). Also: potency is read from the fitted curve at half-maximal effect. In a few lines:
as §2

The nature of experiment [9]: qHTS of pediatric cancer cell lines to identify multiple opportunities for drug repurposing: Primary screen for BT-12 cells (AID 1347101). Also: nearly all actives have a fitted effect of over 25% in size. Also: potency is read from the fitted curve at half-maximal effect. In a few lines: as §3
Experiment [10] can be described thus: qHTS of pediatric cancer cell lines to identify multiple opportunities for drug repurposing: Primary screen for Rh18 cells (AID 1347102). Also: nearly all actives have a fitted effect of over 65% in size. Also: potency is read from the fitted curve at half-maximal effect. In a few lines:
as §2

A short description of experiment [11]: qHTS of pediatric cancer cell lines to identify multiple opportunities for drug repurposing: Primary screen for RD cells (AID 1347104). Also: nearly all actives have a fitted effect of over 55% in size. Also: potency is read from the fitted curve at half-maximal effect. The gist of the method: as §1
A short description of experiment [12]: qHTS of pediatric cancer cell lines to identify multiple opportunities for drug repurposing: Primary screen for MG 63 (6-TG R) cells (AID 1347105). Also: nearly all actives have a fitted effect of over 50% in size. Also: potency is read from the fitted curve at half-maximal effect. In a few lines: as §1
Experiment [13] can be described thus: qHTS of pediatric cancer cell lines to identify multiple opportunities for drug repurposing: Primary screen for control Hh wild type fibroblast cells (AID 1347106).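 Also: series mostly up to about 46 µM; a drop in luminescence marks cytotoxicity and a rise apparent proliferation; nearly all actives have a fitted effect of over 55% in size.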 The gist of the method: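 Viability after 48 h compound treatment at 37C, 500-1,000 cells/well, read as ATP luminescence with CellTiter-Glo. Primary screens used 11-point (MIPE, 0.78 nM-46 µM) or 8-point (NPC, 0.59 nM-46 µM) final concentrations; follow-up screens used 11-point dilutions.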

Experiment [14] can be described thus: qHTS of pediatric cancer cell lines to identify multiple opportunities for drug repurposing: Primary screen for Rh30 cells (AID 1347107). Also: nearly all actives have a fitted effect of over 75% in size. Also: potency is read from the fitted curve at half-maximal effect. In a few lines: as §2
Experiment [15] in a line: qHTS of pediatric cancer cell lines to identify multiple opportunities for drug repurposing: Primary screen for Rh41 cells (AID 1347108). Also: nearly all actives have a fitted effect of over 70% in size. Also: potency is read from the fitted curve at half-maximal effect. The gist of the method:
as §1

A short description of experiment [16]: qHTS of pediatric cancer cell lines to identify multiple opportunities for drug repurposing: Primary screen for OHS-50 cells (AID 1347103). Also: nearly all actives have a fitted effect of over 40% in size. Also: potency is read from the fitted curve at half-maximal effect. The gist of the method: as §3
The nature of experiment [17]: qHTS of pediatric cancer cell lines to identify multiple opportunities for drug repurposing: Primary screen for A673 cells (AID 1347092). Also: potency is read from the fitted curve at half-maximal effect; nearly all actives have a fitted effect of over 45% in size. The gist of the method: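 Titration-based qHTS on A673 cells: MIPE compounds spanned 11 points (0.78 nM to 46 µM final), NPC compounds 8 points (0.59 nM to 46 µM final). Viability after 48 h was measured by ATP luminescence.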
Experiment [18] is described as follows: qHTS of pediatric cancer cell lines to identify multiple opportunities for drug repurposing: Primary screen for BT-37 cells (AID 1347094). Also: potency is read from the fitted curve at half-maximal effect. The gist of the method:
as §1

Experiment [19] is described as follows: qHTS of pediatric cancer cell lines to identify multiple opportunities for drug repurposing: Confirmatory screen for NB1643 cells (AID 1347109). Also: potency is read from the fitted curve at half-maximal effect; nearly all actives have a fitted effect of over 45% in size. In a few lines: as §2
A short description of experiment [20]: qHTS of pediatric cancer cell lines to identify multiple opportunities for drug repurposing: Confirmatory screen for A673 cells (AID 1347110).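 Also: cells exposed to compound for 48 h before the viability read; nearly all actives have a fitted effect of over 65% in size.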 Also: potency is read from the fitted curve at half-maximal effect. The gist of the method:
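Forty-eight-hour viability assay. Follow-up compounds ran at 11-point dilutions; positive control bortezomib at 2.3 uM final, neutral control DMSO.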

Regarding `C[C@]12CC[C@H]3[C@@H](CCC4=CC(=O)CC[C@@]43C)[C@H]1CC[C@H]2O`, the Potency entry in [1], in experiment [2], in experiment [3], in experiment [4], in experiment [5] and in [6] was “inactive” each time. Moreover, the Potency entry in experiment [7], in [8], in experiment [9], in experiment [10], in [11] and in experiment [12] was “inactive” throughout. In addition, the Potency result in experiment [13], in experiment [14] and in [15] was “inactive” throughout.
Consider `Cc1ccc(Cl)c(O)c1`, for which the Potency result in experiment [1], in [2], in experiment [3], in [4], in [5] and in [6] was “inactive” throughout. For the same molecule, the Potency entry in experiment [8], in experiment [9], in [10], in experiment [16], in experiment [11] and in [12] was “inactive” in each case. In addition, the Potency result in experiment [13], in [14] and in experiment [15] was “inactive” in each case.
On to `Fc1cc(Br)ccc1CBr`, for which the Potency result in [1], in [2], in experiment [3], in experiment [4], in experiment [5] and in experiment [6] was “inactive” in each case. In addition, the Potency result in [8], in [9], in [10], in [16], in experiment [11] and in experiment [12] was “inactive” in each case. Besides, the Potency entry in [13], in experiment [14] and in experiment [15] was “inactive” each time.
On to `C[C@@]12OC(=O)[C@]1([C@@H](O)[C@@H]1C=CCCC1)NC(=O)[C@H]2CCCl`, for which the Potency in [17] is 46.9 nM (active); in [2], 8.3 nM (active); in experiment [18], 96.8 nM (active); in experiment [3], 10.5 nM (active); in [4] it was 235 nM (active); in [5], 37.2 nM (active). Further, the Potency in experiment [6] is 171 nM (active); in experiment [7], 74.3 nM (active); in experiment [8], 52.6 nM (active); in [9], 137 nM (active); in experiment [10], 52.6 nM (active); in experiment [16], 68.5 nM (active). Also, the Potency in experiment [11] is 52.6 nM (active); in experiment [12], 29.6 nM (active); in [14], 5900 nM (active); in experiment [15] it was 59 nM (active); in experiment [19], 1040 nM (active); in experiment [20], 585 nM (active).
Turning to `COc1ccc2c(c1)CN(C)CC2c1ccc(Cl)c(Cl)c1` (stereo not drawn), the Potency in [1] is 18700 nM (active); in experiment [2] it was 18700 nM (active); in experiment [5], 18700 nM (active); in experiment [8], 20900 nM (active); in [16], 21700 nM (active). The Potency entry in [4], in [10], in experiment [12], in [13], in experiment [14] and in [15] was “inactive” throughout.
With `c1cc2c(cc1[C@H]1OC[C@H]3[C@H]1CO[C@H]3c1ccc3c(c1)OCO3)OCO2`, the Potency entry in experiment [1], in [2], in experiment [3], in experiment [4], in [5] and in experiment [7] was “inactive” in each case. Besides, the Potency result in experiment [8], in [9], in [10], in experiment [16], in [11] and in experiment [13] was “inactive” in each case. The Potency entry in experiment [14] and in experiment [15] was “inactive” throughout.
For `O=C(N[C@H]1CN2CCC1CC2)c1ccc(Cl)cc1`, the Potency result in experiment [1], in experiment [3], in experiment [4], in [8] and in experiment [9] was “inactive” throughout. Besides, the Potency was 1660 nM (active) in experiment [2]; 6810 nM (active) in [6]; 2640 nM (active) in experiment [7]; 26400 nM (active) in experiment [11]; 16500 nM (active) in [19]; 1650 nM (active) in [20].
For `CC1=C(C(=O)O)N2C(=O)[C@@H](N)[C@H]2SC1`, the Potency result in experiment [1], in [2], in experiment [3], in [4], in experiment [5] and in experiment [6] was “inactive” throughout. The Potency entry in experiment [8], in experiment [9], in experiment [10], in experiment [16], in experiment [11] and in experiment [12] was “inactive” in each case. The Potency result in [14] and in [15] was “inactive” in each case.
As for `Cc1c(C(=O)c2cccc3ccccc23)c2cccc3c2n1[C@H](CN1CCOCC1)CO3`, the Potency in [1] is 14800 nM (active); in experiment [2], 10500 nM (active); in experiment [3], 20900 nM (active); in experiment [7], 11800 nM (active); in experiment [9] it was 27300 nM (active); in [10], 20900 nM (active). Moreover, the Potency is 13700 nM (active) in [16], 29600 nM (active) in [11] and 20900 nM (active) in experiment [15]. Moreover, the Potency entry in experiment [4] was “inactive”.
In the case of `O=C(Nc1ccncc1)C(=O)c1cn(Cc2ccc(Cl)cc2)c2ccccc12`, the Potency in experiment [1] is 41.8 nM (active); in [2], 66.2 nM (active); in [3] it was 26.4 nM (active); in [5] it was 37.2 nM (active); in experiment [9], 137 nM (active); in [16], 86.3 nM (active). The Potency was 46.9 nM (active) in experiment [11], 74.3 nM (active) in [15], 465 nM (active) in experiment [19] and 414 nM (active) in [20]. The Potency entry in [10], in [13] and in experiment [14] was “inactive” throughout.
Regarding `O=C(O)CNC(=O)c1c(O)c2ccccc2n(Cc2ccccc2)c1=O`, the Potency entry in [1], in [18], in [4], in experiment [5], in [6] and in experiment [7] was “inactive” in each case. For the same molecule, the Potency entry in [8], in [10], in experiment [11], in experiment [13], in experiment [14] and in experiment [15] was “inactive” in each case.
For `Cc1ccccc1-n1c(Cn2ncc3c(N)ncnc32)nc2cccc(C)c2c1=O`, the Potency is 7.4 nM (active) in experiment [1]; 13.2 nM (active) in experiment [2]; 93.5 nM (active) in [3]; 8.3 nM (active) in experiment [5]; 12.2 nM (active) in [9]; 6.9 nM (active) in [16]. In addition, the Potency was 935 nM (active) in experiment [15] and 522 nM (active) in experiment [19]. The Potency entry in [4], in experiment [10], in experiment [13] and in experiment [20] was “inactive” throughout.
As for `NC1=NC(=O)N2CC12` (stereo not drawn), the Potency result in experiment [1], in [3], in [4], in [6], in experiment [7] and in [10] was “inactive” each time. Also, the Potency result in experiment [16], in [12], in [14] and in [15] was “inactive” each time. Moreover, the Potency in [5] was 13200 nM (active); in experiment [9], 21700 nM (active).
Consider `Nc1ccc(Cl)cc1N`, for which the Potency result in [1], in experiment [2], in [4], in experiment [7], in experiment [9] and in [10] was “inactive” throughout. Further, the Potency entry in experiment [16], in [11], in [13], in experiment [14] and in experiment [15] was “inactive” in each case. Besides, the Potency in experiment [8] was 24300 nM (active).
On to `O=S(=O)(F)Cc1ccccc1`, for which the Potency result in experiment [1], in experiment [3], in [4], in experiment [5], in experiment [6] and in experiment [7] was “inactive” each time. Also, the Potency entry in [8], in experiment [9], in [10], in experiment [16], in [11] and in experiment [13] was “inactive” throughout. Moreover, the Potency entry in [14] and in experiment [15] was “inactive” in each case.
